FAS-TE inh: FAS thioesterase (human) inhibition; recombinant FAS-TE, OMFH fluorogenic substrate, fluorescence endpoint; inhibition, % at 15 µM; AID 602261; hit rate 0.67% among 360,000; P49327;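 active = compounds whose normalised, plate-corrected inhibition of enzyme fluorescence in the single-dose primary screen is 50% or more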;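 note: 0% = DMSO with enzyme and 100% = substrate without enzyme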
proKLK7 act: activators of human kallikrein-7 zymogen; P49862; purified proKLK7, EDANS-DABCYL substrate fluorescence; 100% is mature enzyme control, 0% vehicle; activation, % at 7 µM; hit rate 0.9% among 370,000;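 active = activation above the mean of all tested compounds plus 3 SD, computed per campaign excluding outliers beyond control limits, cut at about 13% in these data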
Target sequence (P49862 whole entry, looked up): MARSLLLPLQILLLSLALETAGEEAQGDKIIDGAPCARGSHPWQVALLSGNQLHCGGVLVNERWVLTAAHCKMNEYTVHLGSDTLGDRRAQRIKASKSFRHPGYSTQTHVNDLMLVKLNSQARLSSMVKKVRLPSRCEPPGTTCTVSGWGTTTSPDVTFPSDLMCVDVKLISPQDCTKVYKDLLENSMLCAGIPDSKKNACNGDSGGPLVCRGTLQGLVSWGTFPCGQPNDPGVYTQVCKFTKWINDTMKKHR
SMARCA2 act: SMARCA2 function activation, primary screen; MG213 cells, MMTV-luciferase reporter, dexamethasone, overnight; hit rate 1% among 370,000; AID 652017; activation, % at 9.1 µM; in the data active = activation above about 7.8%;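 note: 0% = vehicle wells and 100% = reference activator wells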
FXN GAA850 act: increases GAA850 frataxin promoter reporter activity | HEK293 lucGAA850 FXN promoter luciferase reporter, 24 h; percent of 10 µM SAHA response | activation, % at 6 µM | hit rate 0.56% among 360,000 | AID 540364;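 active = activation above the average of all compounds screened plus 3 SD, cutoff fixed separately per campaign, cut at about 7.5% in these data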;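 note: 0% = DMSO wells and 100% = 10 µM SAHA wells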
FAS-TE conf: confirmation of human fatty acid synthase thioesterase inhibitors; shares compounds with FAS-TE inh; hit rate 45% among 2,300; recombinant FAS-TE, OMFH fluorogenic substrate, fluorescence; inhibition, % at 15 µM;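 active = compounds inhibiting the enzyme by at least 50% at 15 µM in any one of the replicates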;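 note: 0% = enzyme with DMSO only and 100% = wells lacking enzyme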
Starred values were filed as active, the others as inactive; . = no result given. Only some compounds are listed: those with a hit (about 2.9% of all), similar ones and a draw of the others.

SMILES	FAS-TE inh	proKLK7 act	SMARCA2 act	FXN GAA850 act	FAS-TE conf
Cc1cccc(N2C(=O)c3cccc4c(N5CCCCC5)c([N+](=O)[O-])cc(c34)C2=O)c1C	21	0	1	1	.
COC(=O)c1cc(Br)c(=O)n(CCC2=CCCCC2)c1	-1	-1	-1	0	.
Cc1ccc(C)c(S(=O)(=O)C(C#N)c2nc3ccccc3nc2N2CC(C)OC(C)C2)c1 (stereo unspecified)	-1	1	-2	-4	.
Cn1c(/C=C/N(Cc2ccccc2)c2ccccc2)c([N+](=O)[O-])c(=O)n(C)c1=O	57*	0	1	-2	47*
O=C(CSc1nc2ccccc2c(=O)[nH]1)N1CCN(c2ccccc2F)CC1	-1	0	-3	2	.
O=C(COc1ccc([N+](=O)[O-])cc1)NCCC1=CCCCC1	63*	0	1	4	64*
Cc1c(O)c(CN2CCCCC2)cc2c1oc(=O)c1ccccc12	-2	0	1	-2	.
CN(C)S(=O)(=O)c1ccc(-c2csc(-c3cccnc3)n2)cc1	75*	0	0	0	78*
N#Cc1cnc(Oc2ccc(Cl)cc2)nc1N	-5	0	1	3	.
CCCN(CCC)S(=O)(=O)c1ccc(Cl)c(OC)c1	12	0	-2	3	.
CC1CC(C)(C)CC2(C1)NC(=O)N(CC(=O)NCCc1c[nH]c3ccccc13)C2=O (stereo unspecified)	-7	0	0	1	.
COc1ccc(-c2nn(-c3ccccc3)cc2/C=N/NC(=S)NC(C)C)cc1OC	56*	-2	2	1	15
COc1ccc(/C=N/NC2=NS(=O)(=O)c3ccccc32)cc1	-4	0	-1	-1	.
CN1Cc2c(N3CCOCC3)nc(SCCC#N)c(C#N)c2CC1(C)C	31	2	-1	2	.
COc1ccc(NC(=O)/C(C#N)=C/c2cc(C)n(-c3ccc(N4CCOCC4)c([N+](=O)[O-])c3)c2C)cc1	79*	0	0	0	25
O=C(NN1C(=O)CSC1=S)C(=O)NN1C(=O)CSC1=S	-3	1	4	-1	.
COc1cc(NC(=O)c2ccccc2F)ccc1NC(=O)c1ccccc1Cl	9	0	-1	2	.
COc1ccc(OCC2NCCc3cc(OC)c(OC)cc32)cc1 (stereo unspecified)	-3	1	-1	1	.
CCOC(=O)c1c(C)[nH]c(C)c1C(=O)COC(=O)c1cccnc1SC	-1	-1	3	2	.
CCOc1cccc2cc(C(=O)NCCC3=CCCCC3)c(=O)oc12	87*	-5	-2	4	74*
O=C(Nc1sc2c(c1C(=O)O)CCCC2)C(=O)N1CCOCC1	-5	0	1	4	.
Cc1cccc(C)c1NC(=S)N=Nc1c(O)n(C)c2ccc(S(=O)(=O)N3CCOCC3)cc12	76*	0	-2	4	31
O=C1c2ccc(-c3ccc(Cl)c(C(F)(F)F)c3)cc2S(=O)(=O)c2cccc(C(=O)N3CCN(c4ccc(Cl)cn4)CC3)c21	67*	0	0	-1	2
COCCn1c(=N)c(C(=O)NCc2ccco2)cc2c(=O)n3ccccc3nc21	-5	7	-2	1	.
CCc1ccc2c(CN3CCN(S(=O)(=O)c4ccc5c(c4)OCCO5)CC3)cc(=O)oc2c1	16	0	-5	-1	.
SMILES	FAS-TE inh	proKLK7 act	SMARCA2 act	FXN GAA850 act	FAS-TE conf
Cc1[nH][nH]c(=O)c1C(c1ccc(-c2cccc(Cl)c2)o1)c1c(C)[nH][nH]c1=O	54*	.	.	0	38
COCCNC(=O)c1ccccc1NC(=O)c1ccc(Cl)c(S(=O)(=O)Nc2ccc(C)cc2C)c1	24	0	1	1	.
O=C(COc1ccc([N+](=O)[O-])cc1)Nc1ccc2c(c1)CCC2	58*	0	0	0	63*
C/C=C/C=N/NC(=O)CN(c1ccc(Br)cc1)S(=O)(=O)c1ccccc1	58*	0	0	3	72*
O=c1oc(-c2ccc(Cl)cc2[N+](=O)[O-])nc2ccccc12	62*	0	0	1	20
CCN(Cc1ccccc1)C(=O)c1c[nH]c2ccc(S(=O)(=O)N(C)CCC#N)cc2c1=O	59*	-35	-2	1	67*

Screening data (PubChem)
